The values below come from PubChem BioAssay.

By inhibition is commonly meant the relative decrease from the control value, in per cent.

The target in assay [1] is Nuclear receptor coactivator 3 (Homo sapiens) (UniProt Q9Y6Q9). The experiment in a line: SRC3 coactivator transcriptional activity inhibitors, confirmation, cell-based, luminescence, quadruplicate (AID 588792;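 active = mean inhibition over 43.08%, the solvent-only control mean plus 3 SD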;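 note: 0% = DMSO treated cells and 100% = gossypol at 36 µM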). The note with it: HEK293 GAL4-SRC3 luciferase reporter, at 3.6 µM, hits give high values. In general terms: In a reporter assay the amount or activity of a reporter protein is the signal.

Assay [2] relates to transactivating tegument protein VP16 (Human herpesvirus 1), Gal4-VP16 luciferase reporter. Description: VP16 transactivation inhibitors, counter-screen for SRC3 inhibitor project, cell-based, luminescence, high throughput (AID 588794; in the data active = inhibition above about 30%). The note with it: mammalian cells, VP16-driven luciferase reporter luminescence; at 3.6 µM; hits give high values. On the technique in general: A counterscreen serves to expose hits that act by an unwanted route or on another target.

The target in assay [3] is Nuclear receptor coactivator 1 (Homo sapiens) (UniProt Q15788). Description: SRC1 coactivator transcriptional activity inhibitors, confirmation, cell-based, luminescence, quadruplicate (AID 588820;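 active = mean inhibition above 46.68%, the untreated control wells mean plus 3 SD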;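 note: 0% = DMSO wells and 100% = gossypol 36 µM treated wells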). Conditions: HEK293 GAL4-SRC1 luciferase reporter, at 3.6 µM, hits give high values.
The nature of assay [4]: VP16 transactivation inhibitors, counter-screen for SRC1 inhibitor project, cell-based, luminescence, high throughput (AID 588824). The note with it: cell-based VP16 transactivation luciferase luminescence; at 3.6 µM; hits give high values.
Assay [5] concerns transactivating tegument protein VP16 (Human herpesvirus 1). The experiment in a line: VP16 transactivation reporter inhibitors, counter-screen for SRC2 inhibitor project, cell-based, luminescence, single concentration (AID 652007; in the data active = inhibition above about 36%). The note with it: cell-based VP16 transactivation luciferase reporter, at 8.9 µM, hits give high values.
Assay [6] addresses Nuclear receptor coactivator 2 (Homo sapiens) (UniProt Q15596). The experiment in a line: SRC2 coactivator transcriptional activity inhibitors, confirmation, cell-based, luminescence, HEK293, triplicate (AID 652008;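 active = mean inhibition above 46.5%, the solvent-only control mean plus 3 SD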;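 note: 0% = DMSO-treated cells and 100% = Gossypol at 36 µM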). Conditions: HEK293 GAL4-SRC2 luciferase reporter, at 8.9 µM, hits give high values.
Assay [7] is described as follows: StAR promoter reporter inhibitors, counter-screen for LRH-1 inverse agonist project, cell-based, luminescence, high throughput (AID 651611; in the data active = inhibition above about 28%). The note with it: StAR promoter luciferase reporter counterscreen, at 3.6 µM, hits give high values.
Assay [8] deals with Nuclear receptor subfamily 5 group A member 2 (Homo sapiens) (UniProt O00482). Description: LRH-1 (NR5A2) inverse agonists, retest, confirmation, cell-based, luminescence (AID 651613; in the data active = inhibition above about 42%;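 note: HEK293T cells co-transfected with LRH-1 and StAR promoter luciferase reporter; 0% = vehicle wells and 100% = parental cells lacking receptor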). The note with it: cell-based LRH-1 luciferase reporter, inverse agonism; at 3.6 µM; hits give high values.
Assay [9] addresses Steroidogenic factor 1 (Homo sapiens) (UniProt Q13285). Description: SF1 (NR5A1) inverse agonists, counter-screen for LRH-1 inverse agonist project, cell-based, luminescence, high throughput (AID 651614; in the data active = inhibition above about 44%;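 note: cells cotransfected with StAR promoter reporter and SF1 expression vector; 0% = vehicle on cells with receptor and 100% = vehicle on cells lacking receptor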). The note with it: cell-based SF1 luciferase reporter, at 3.6 µM, hits give high values.
The nature of assay [10]: VP16 transactivation reporter inhibitors, counter-screen for LRH-1 inverse agonist project, cell-based, luminescence, high throughput (AID 651615; in the data active = inhibition above about 33%). Conditions: Gal4-VP16 luciferase reporter cells, at 3.6 µM, hits give high values.
Assay [11] is described as follows: Gal4-VP16 luciferase reporter inhibitors, counter-screen for COUP-TFII antagonist project, cell-based, luminescence, HEK293 (AID 687007; in the data active = inhibition above about 13%). The note with it: at 8.5 µM, hits give high values.
The target in assay [12] is COUP transcription factor 2 (Homo sapiens) (UniProt P24468). The experiment in a line: NR2F2 transcriptional activity inhibitors, confirmation, cell-based, luciferase reporter, HEK293, triplicate (AID 687008;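 active = mean inhibition over three repeats above a set limit taken from the earlier primary screen, cut at about 38% in these data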;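 note: 100% = cells given the luciferase reporter alone without the COUP-TF2 vector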). The note with it: HEK293 NGFI-A luciferase reporter, luminescence; at 8.5 µM; hits give high values.

A number with no mark means an inactive call. The list shows a part of the results. Active and inactive are the calls of the source. Cut-off read from the data, not from the text of the source, unless noted: active = inhibition above about 25%; inactive = the rest.

Chain of Nuclear receptor subfamily 5 group A member 2 (Homo sapiens) (O00482 whole entry, looked up): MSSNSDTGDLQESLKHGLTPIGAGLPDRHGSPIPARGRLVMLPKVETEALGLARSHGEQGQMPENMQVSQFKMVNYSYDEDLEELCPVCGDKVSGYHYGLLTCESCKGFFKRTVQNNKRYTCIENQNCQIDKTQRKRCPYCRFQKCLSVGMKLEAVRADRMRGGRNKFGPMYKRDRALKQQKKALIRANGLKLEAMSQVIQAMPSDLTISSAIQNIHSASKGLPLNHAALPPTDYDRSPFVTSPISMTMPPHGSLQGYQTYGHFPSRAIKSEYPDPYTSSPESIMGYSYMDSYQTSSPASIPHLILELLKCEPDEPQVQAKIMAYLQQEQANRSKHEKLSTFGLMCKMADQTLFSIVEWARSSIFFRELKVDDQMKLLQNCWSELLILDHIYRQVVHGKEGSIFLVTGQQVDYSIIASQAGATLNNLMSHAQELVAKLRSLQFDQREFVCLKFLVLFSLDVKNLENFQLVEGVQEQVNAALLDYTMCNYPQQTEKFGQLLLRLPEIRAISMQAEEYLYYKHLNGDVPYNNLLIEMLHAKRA
Chain of Nuclear receptor coactivator 2 (Homo sapiens) (Q15596 whole entry, looked up, the tested form may be a part): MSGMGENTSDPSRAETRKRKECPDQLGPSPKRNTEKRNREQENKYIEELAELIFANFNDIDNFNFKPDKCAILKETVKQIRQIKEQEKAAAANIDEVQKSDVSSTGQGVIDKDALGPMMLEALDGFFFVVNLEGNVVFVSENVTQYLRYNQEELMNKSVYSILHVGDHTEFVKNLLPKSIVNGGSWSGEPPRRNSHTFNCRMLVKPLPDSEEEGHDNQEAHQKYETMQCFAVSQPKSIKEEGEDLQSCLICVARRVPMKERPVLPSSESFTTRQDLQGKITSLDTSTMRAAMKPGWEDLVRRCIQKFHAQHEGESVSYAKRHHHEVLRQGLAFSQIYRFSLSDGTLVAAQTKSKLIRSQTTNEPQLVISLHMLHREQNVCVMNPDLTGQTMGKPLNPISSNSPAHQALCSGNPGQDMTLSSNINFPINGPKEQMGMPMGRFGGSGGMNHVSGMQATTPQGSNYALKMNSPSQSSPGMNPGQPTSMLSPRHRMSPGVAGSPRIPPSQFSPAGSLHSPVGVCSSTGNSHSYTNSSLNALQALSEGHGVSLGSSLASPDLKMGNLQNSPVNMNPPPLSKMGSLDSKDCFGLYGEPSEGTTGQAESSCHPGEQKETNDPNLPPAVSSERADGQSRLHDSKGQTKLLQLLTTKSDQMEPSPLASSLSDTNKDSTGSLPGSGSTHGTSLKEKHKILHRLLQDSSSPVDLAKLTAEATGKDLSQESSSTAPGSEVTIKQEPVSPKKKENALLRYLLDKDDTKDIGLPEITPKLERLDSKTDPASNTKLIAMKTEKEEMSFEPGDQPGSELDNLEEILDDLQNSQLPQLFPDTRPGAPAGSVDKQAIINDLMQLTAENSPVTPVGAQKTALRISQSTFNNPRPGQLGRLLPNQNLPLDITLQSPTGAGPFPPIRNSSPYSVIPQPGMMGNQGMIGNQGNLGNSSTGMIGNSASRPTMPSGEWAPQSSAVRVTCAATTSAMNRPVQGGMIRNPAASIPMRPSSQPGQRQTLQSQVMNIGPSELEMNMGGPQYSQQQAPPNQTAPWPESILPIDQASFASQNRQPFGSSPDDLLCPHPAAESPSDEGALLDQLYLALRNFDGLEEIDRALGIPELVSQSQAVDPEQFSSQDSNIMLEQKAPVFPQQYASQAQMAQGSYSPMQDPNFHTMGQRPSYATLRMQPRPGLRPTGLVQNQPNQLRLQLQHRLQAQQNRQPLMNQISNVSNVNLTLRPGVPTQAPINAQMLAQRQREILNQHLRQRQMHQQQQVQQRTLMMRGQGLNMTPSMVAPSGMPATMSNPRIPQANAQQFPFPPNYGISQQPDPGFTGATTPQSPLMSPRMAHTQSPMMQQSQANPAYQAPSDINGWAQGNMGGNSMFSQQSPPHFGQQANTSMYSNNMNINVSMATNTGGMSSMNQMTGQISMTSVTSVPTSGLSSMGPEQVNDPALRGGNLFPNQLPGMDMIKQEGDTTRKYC
Chain of Nuclear receptor coactivator 3 (Homo sapiens) (Q9Y6Q9 whole entry, looked up, the tested form may be a part): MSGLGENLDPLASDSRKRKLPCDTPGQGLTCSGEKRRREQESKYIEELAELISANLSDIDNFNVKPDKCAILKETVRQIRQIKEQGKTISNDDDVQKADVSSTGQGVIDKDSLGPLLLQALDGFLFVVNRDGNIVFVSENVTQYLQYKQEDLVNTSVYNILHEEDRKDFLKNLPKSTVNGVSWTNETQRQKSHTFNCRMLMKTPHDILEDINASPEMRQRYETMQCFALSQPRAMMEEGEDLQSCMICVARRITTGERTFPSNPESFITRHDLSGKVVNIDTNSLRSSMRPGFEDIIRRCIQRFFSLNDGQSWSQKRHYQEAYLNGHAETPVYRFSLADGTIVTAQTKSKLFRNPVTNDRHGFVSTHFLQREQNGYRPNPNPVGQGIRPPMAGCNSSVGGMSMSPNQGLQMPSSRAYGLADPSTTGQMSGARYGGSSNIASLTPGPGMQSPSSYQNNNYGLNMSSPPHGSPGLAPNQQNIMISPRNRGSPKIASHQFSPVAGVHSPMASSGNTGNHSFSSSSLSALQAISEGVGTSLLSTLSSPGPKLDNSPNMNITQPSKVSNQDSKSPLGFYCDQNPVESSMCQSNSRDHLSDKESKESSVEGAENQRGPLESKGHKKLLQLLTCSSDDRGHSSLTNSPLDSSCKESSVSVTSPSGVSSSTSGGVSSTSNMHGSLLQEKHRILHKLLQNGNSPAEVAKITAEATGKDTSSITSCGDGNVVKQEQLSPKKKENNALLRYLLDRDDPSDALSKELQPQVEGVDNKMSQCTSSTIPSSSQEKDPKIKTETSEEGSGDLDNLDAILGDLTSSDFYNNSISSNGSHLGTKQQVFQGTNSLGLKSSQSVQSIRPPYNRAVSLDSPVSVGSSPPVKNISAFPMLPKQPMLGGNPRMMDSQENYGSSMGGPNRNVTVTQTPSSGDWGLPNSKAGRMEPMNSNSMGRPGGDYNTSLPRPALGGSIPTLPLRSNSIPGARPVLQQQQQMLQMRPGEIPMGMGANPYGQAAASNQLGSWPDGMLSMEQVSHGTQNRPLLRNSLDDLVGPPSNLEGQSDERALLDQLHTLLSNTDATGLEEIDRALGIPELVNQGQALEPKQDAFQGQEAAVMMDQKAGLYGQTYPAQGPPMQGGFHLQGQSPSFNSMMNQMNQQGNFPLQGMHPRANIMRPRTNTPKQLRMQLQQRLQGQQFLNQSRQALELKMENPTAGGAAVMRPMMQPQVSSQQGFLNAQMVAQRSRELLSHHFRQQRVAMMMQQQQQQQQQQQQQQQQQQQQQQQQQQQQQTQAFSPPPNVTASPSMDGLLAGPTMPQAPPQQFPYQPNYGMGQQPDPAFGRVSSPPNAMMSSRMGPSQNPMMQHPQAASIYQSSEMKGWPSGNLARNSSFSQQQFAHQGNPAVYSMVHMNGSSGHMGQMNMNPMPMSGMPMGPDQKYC
Chain of Steroidogenic factor 1 (Homo sapiens) (Q13285 whole entry, looked up, the tested form may be a part): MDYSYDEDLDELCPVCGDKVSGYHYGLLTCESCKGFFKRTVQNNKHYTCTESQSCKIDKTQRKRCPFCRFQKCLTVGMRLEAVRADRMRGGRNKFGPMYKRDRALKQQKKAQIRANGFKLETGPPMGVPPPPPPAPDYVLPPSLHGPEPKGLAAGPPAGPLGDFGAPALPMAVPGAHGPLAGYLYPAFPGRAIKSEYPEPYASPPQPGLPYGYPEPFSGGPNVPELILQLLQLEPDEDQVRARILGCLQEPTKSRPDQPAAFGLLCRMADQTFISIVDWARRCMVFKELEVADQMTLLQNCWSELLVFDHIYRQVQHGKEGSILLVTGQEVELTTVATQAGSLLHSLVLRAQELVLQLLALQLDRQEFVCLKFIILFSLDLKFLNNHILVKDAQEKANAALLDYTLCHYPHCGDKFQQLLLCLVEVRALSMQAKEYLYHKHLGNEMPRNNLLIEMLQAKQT
Chain of COUP transcription factor 2 (Homo sapiens) (P24468 whole entry, looked up): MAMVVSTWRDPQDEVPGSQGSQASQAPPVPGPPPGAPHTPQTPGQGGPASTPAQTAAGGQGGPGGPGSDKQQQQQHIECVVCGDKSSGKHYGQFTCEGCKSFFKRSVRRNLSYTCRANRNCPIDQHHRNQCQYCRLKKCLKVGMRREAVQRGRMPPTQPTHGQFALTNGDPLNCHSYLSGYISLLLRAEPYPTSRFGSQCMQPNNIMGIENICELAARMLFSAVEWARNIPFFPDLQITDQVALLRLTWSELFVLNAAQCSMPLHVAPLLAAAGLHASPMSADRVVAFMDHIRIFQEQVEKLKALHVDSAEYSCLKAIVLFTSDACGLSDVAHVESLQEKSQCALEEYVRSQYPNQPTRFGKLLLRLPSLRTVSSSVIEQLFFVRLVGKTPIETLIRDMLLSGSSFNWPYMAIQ

Regarding `Cc1ccc(C(=O)Nc2cnc3ccccc3c2)cc1`, the inhibition in [1] was 44.4% (active); in assay [2] it was 9.25%; in assay [3], -70.2%; in assay [4], 23.4%; in assay [5] it was 50.7% (active); in [6] it was 84.9% (active).

As for `COCCn1c(C)cc(C(=O)COc2ccc(C)nc2[N+](=O)[O-])c1C`, the inhibition in [1] is 24.8%; in [2] it was 1.88%; in assay [3], 12.1%; in assay [4], -5.22%; in [5], 23.8%; in [6], 59.5% (active).

Turning to `CC1(C)CC(N2CCN(C(c3ccccc3)c3ccccc3)CC2)=CC(=[N+]2CCCCC2)C1`, the inhibition in assay [1] is 91% (active); in assay [2] it was 87.8% (active); in assay [3], 69.5% (active); in [4], 87.8% (active); in assay [7], 80.6% (active); in assay [8], 110% (active). Moreover, the inhibition in assay [9] is 94.8% (active); in assay [10] it was 94.7% (active); in assay [11] it was 24.1% (active); in assay [12], 86.3% (active).

`CC(C)(C)c1ccc(Oc2ccc(NC(=O)c3ccccc3C(=O)O)cn2)cc1`: the inhibition in assay [1] is 4.23%; in assay [2], 10.3%; in assay [3], 2.66%; in [4] it was 7.37%; in assay [5] it was 39.5% (active); in assay [6], 62.4% (active).

For `CC1(Cc2ccc(F)cc2)C(=O)Nc2ccc(-c3cccnc3)cc21` (centres undefined), the inhibition in assay [1] was 50.6% (active); in assay [2] it was 35.4% (active); in assay [3] it was 48.7% (active); in assay [4] it was 35.3% (active); in [5], 10.2%; in assay [6], 36.8%.

On to `COc1cccc(NC(=O)Nc2nc(-c3ccc(OC)c(OC)c3)cs2)c1`, for which the inhibition was 81.3% (active) in [1]; 73.5% (active) in assay [2]; 37.4% in [3]; 74% (active) in assay [4]; 89.7% (active) in assay [5]; 92.9% (active) in [6].

With `Nc1nc(=S)c2ncn([C@@H]3O[C@H](CO)[C@@H](O)[C@H]3O)c2[nH]1`, the inhibition is 67.6% (active) in assay [1]; 23.3% in assay [2]; 11.8% in assay [3]; 29.9% (active) in assay [4]; 77.2% (active) in assay [8]; 48.2% (active) in assay [9].

Take `Cc1nn(C(C)(C)C)c(C)c1/C=N/OC(=O)Nc1ccc(Cl)c(Cl)c1`: the inhibition was 20.2% in assay [1]; 16.6% in assay [2]; 25.3% in assay [3]; 12% in [4]; 63% (active) in assay [5]; 82% (active) in [6].

For `CCc1c(C)nc2ccc(Br)cc2c1SCCC#N`, the inhibition was 58.4% (active) in [1]; 44.3% (active) in assay [2]; 66.9% (active) in [3]; 33.5% (active) in [4]; 9.39% in assay [5]; 34.7% in assay [6].

Turning to `C[C@H]1O[C@@H](O[C@H]2[C@@H](O)C[C@H](O[C@H]3[C@@H](O)C[C@H](O[C@H]4CC[C@@]5(C)[C@H](CC[C@@H]6[C@@H]5C[C@@H](O)[C@]5(C)[C@@H](C7=CC(=O)OC7)CC[C@]65O)C4)O[C@@H]3C)O[C@@H]2C)C[C@H](O)[C@@H]1O`, the inhibition is 96.8% (active) in [1]; 88.6% (active) in assay [2]; 80.6% (active) in assay [3]; 87.5% (active) in assay [4]; 110% (active) in [8]; 97.7% (active) in assay [9]. The inhibition in assay [5] was 70.2% (active); in assay [6], 55.2% (active).

Consider `C=C1C(=O)[C@@]23[C@H](O)C[C@@H]4C(C)(C)CC[C@H](O)[C@@]4(C)[C@@H]2CC[C@@H]1[C@H]3O`, for which the inhibition in [1] is 28.5%; in [2], 49.6% (active); in [3], -18%; in [4] it was 46.2% (active); in [5], 33.9%; in assay [6] it was 66.4% (active).

With `O=C(Nc1ccc(C(=O)N2CCOCC2)cc1)Nc1cccc(C(F)(F)F)c1`, the inhibition in assay [1] is 66.9% (active); in [2] it was 43.2% (active); in [3], 64.3% (active); in [4] it was 38.8% (active); in [5], -0.39%; in assay [6] it was 36.4%.

Take `O=[N+]([O-])c1ccc2ncnc(N3CCN(Cc4ccc5c(c4)OCO5)CC3)c2c1`: the inhibition in assay [1] is 74.2% (active); in [2], 53.2% (active); in [3], 64.4% (active); in assay [4], 64.9% (active); in assay [5], 8.73%; in assay [6], 54.2% (active).

Consider `CC(=O)c1ccc(-n2c(C)c(C(C)=O)c3cc(O)ccc32)cc1`, for which the inhibition was 63% (active) in assay [1]; 45.6% (active) in [2]; 45.9% in [3]; 46.7% (active) in assay [4]; 2.74% in [5]; 54.7% (active) in assay [6].

Consider `COc1cc2ccccc2ccc1=NO`, for which the inhibition in assay [1] is 60.1% (active); in assay [2], 38% (active); in [3], 56.5% (active); in assay [4], 32.9% (active); in assay [5] it was 19.7%; in assay [6], 59.6% (active).

Turning to `Nc1ncnc2c(C3OC(CO)C(O)C3O)scc12` (centres undefined), the inhibition was 90.7% (active) in assay [1]; 95.1% (active) in [2]; 78.5% (active) in assay [3]; 94.9% (active) in assay [4]; 89.2% (active) in assay [7]; 107% (active) in assay [8]. Besides, the inhibition in [9] is 96.5% (active); in assay [10], 92.9% (active); in [5], 62.8% (active); in [6], 57.2% (active).

In the case of `COc1ccc(/C=C2\SC(=S)N(CCCC(=O)N3CCCCC3CCO)C2=O)cc1` (centres undefined), the inhibition was 20.9% in [1]; 17.1% in assay [2]; 4.91% in [3]; 13.6% in [4]; 61% (active) in assay [5]; 65.9% (active) in [6].

`Cc1noc(/C=C/c2ccccn2)c1[N+](=O)[O-]`: the inhibition in assay [1] was 54.6% (active); in assay [2] it was 47.8% (active); in assay [3] it was 48.4% (active); in assay [4], 37% (active); in assay [5], 25.9%; in assay [6] it was 29.3%.

With `COc1cc([C@@H]2c3cc4c(cc3[C@@H](O[C@@H]3O[C@@H]5CO[C@@H](C)O[C@H]5[C@H](O)[C@H]3O)[C@H]3COC(=O)[C@H]23)OCO4)cc(OC)c1O`, the inhibition is 64.4% (active) in assay [1]; 8.66% in [2]; 62.5% (active) in assay [3]; 6.22% in assay [4]; 69.3% (active) in [8]; 44.6% (active) in assay [9].
